Laboratory results: PubChem BioAssay (NCATS)
Inconclusive results are not listed. The source made the active and inactive calls. Unless noted, calls come from the whole dose curve; as a rule, active = well fitted curve in the direction sought with a large enough effect; inconclusive = small, poorly fitted or top-dose-only effect, or another doubt; inactive = no such curve, though single readings can be large; an effect the other way counts as inactive or inconclusive. Numbered stars: 1 amine (or outer) side, 2 acyl side, 3 side chain; on linkers, the order of the positions; unused ones are H or OH. Square brackets hold non-standard residues; d marks the D form. Peptide text beside a SMILES is read from it. X1 = CCCCCCCCCC(=O)[C@H](C(=O)[*:2])[C@@H]1CNC(=O)[C@@H](N[*:1])CS1

Tests used:
[1] = tested on: Zika virus NS2B-NS3 protease (linked construct); test: Primary screen NINDS Rhodamine qHTS for Zika virus inhibitors (AID 1347160); note: nearly all actives have a fitted effect of over 55% in size; note: potency is the fitted concentration of half-maximal effect; for activity change, negative = inhibition: % is set by controls: 0 for no effect and ±100 for the full control effect
In short: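 Purified NS2B-NS3 protease with the NS2B hydrophilic domain joined by a flexible linker (25 nM) in 10 mM Tris-HCl pH 8.0, 0.01% Tween 20, preincubated 15 min at RT with compound; Rhodamine110 peptide substrate 1.5 µM; fluorescence change over 15 min; 4-parameter Hill fit.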

[2] = OV-KATE Cancer Cell Toxicity qHTS against the NCATS CANVASS Library (AID 1347345); note: potency is the fitted concentration of half-maximal effect
In short: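 ATP content after 72 h treatment, detected by CellTiter-Glo luminescence (15min room-temperature development), reflects cell viability. Wells contained 1000 cells and received compounds at 11 concentrations.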

[3] = HPAF-II Cancer Cell Toxicity qHTS against the NCATS CANVASS Library (AID 1347346); note: nearly all actives have a fitted effect of over 55% in size; note: potency is the fitted concentration of half-maximal effect
In short: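 HPAF-II cells at 1000 cells/well were treated with an 11-point concentration series for 72 hours at 37 degrees C. Viability read by CellTiter-Glo luminescence.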

[4] = HPAF-II 24hr Apoptosis Induction qHTS against the NCATS CANVASS Library (AID 1347356); note: 0% is about no effect
In short: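 HPAF-II cells (500/well) exposed to compounds in 11-point series for 24 h at 37 degrees C; caspase-3/7 activity read by Caspase-Glo luminescence after 15 min at room temperature. Doxorubicin titration as control.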

[5] = HEK293 18hr Apoptosis Induction qHTS against the NCATS CANVASS Library (AID 1347357); note: 0% is about no effect
In short: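 Luminescent caspase-3/7 signal is measured in HEK293 cells exposed for 18 hours to an 11-point concentration series; doxorubicin serves as the plate control.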

[6] = HEK293 24hr Apoptosis Induction qHTS against the NCATS CANVASS Library (AID 1347359); note: 0% is about no effect
In short: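 HEK293 cells, 500 per well, exposed to an 11-point compound series for 24 hours at 37 degrees C. Caspase 3/7 activity read by Caspase-Glo luminescence (DEVD substrate) after 15 min at room temperature.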

[7] = qHTS for ATAD5 Agonist screened against the NCATS CANVASS Library (AID 1347367);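 note: luciferase reporter driven by ATAD5 which rises upon DNA damage; 0% is about no effect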
In short: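 Step one plated reporter cells and let them acclimate 5hr. Step two pinned compounds with MMS as positive and 0.46% DMSO as negative control. After 16hr incubation, fluorescence viability then luminescence were read.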

[8] = MCF7 Cancer Cell Toxicity qHTS against the NCATS CANVASS Library (AID 1347369); note: potency is the fitted concentration of half-maximal effect
In short: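 Cytotoxicity is measured by ATP content: MCF7 cells at 500 per well receive an 11-point compound series and, after 72 hr at 37C, are lysed with CellTiterGlo for luminescence.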

[9] = qHTS for ATAD5 Antagonist screened against the NCATS CANVASS Library (AID 1347370); note: nearly all actives have a fitted effect of over 65% in size; note: potency is the fitted concentration of half-maximal effect;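 for activity change, negative = inhibition: HEK293T cells carrying an ATAD5 luciferase reporter co-treated with 10 µM 5-fluorouridine; % is set by controls: 0 for no effect and ±100 for the full control effect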
In short: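 HEK293T cells with stably integrated ATAD5-luciferase reporter, 2000/well, 5 h attachment; compounds plus 10 µM 5-fluorouridine, 16 h at 37 °C. Luciferase luminescence read, with CellTiter-Fluor viability read first.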

[10] = J3T Cancer Cell Toxicity qHTS against the NCATS CANVASS Library (AID 1347371); note: potency is the fitted concentration of half-maximal effect
In short: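 J3T dog glioma cells, 500 per well, treated 72 h at 37C with compounds (11-point qHTS); viability from ATP content by CellTiterGlo luminescence; bortezomib titration as control.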

[11] = target: Nuclear receptor subfamily 1 group I member 3 (Homo sapiens) (UniProt Q14994); test: qHTS for Constitutive Androstane Receptor (CAR) Antagonist screened against the NCATS CANVASS Library (AID 1347372);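 note: cells stimulated with 50 nM CITCO agonist so inhibition reflects antagonism; % is set by controls: 0 for no effect and ±100 for the full control effect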
Nuclear receptor subfamily 1 group I member 3 (Homo sapiens), sequence (Q14994 whole entry, looked up): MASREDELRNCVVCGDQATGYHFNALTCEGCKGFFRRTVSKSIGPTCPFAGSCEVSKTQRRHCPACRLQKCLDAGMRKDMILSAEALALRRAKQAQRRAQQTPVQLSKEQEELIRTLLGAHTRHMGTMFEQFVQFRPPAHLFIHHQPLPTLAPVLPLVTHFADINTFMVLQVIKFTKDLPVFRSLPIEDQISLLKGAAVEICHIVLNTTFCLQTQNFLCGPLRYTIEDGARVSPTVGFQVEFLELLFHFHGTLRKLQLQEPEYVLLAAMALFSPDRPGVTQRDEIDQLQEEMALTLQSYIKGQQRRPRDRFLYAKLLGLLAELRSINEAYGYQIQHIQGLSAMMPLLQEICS
In short: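 HepG2 cells stably carrying hCAR and CYP2B6-2.2kb luciferase reporter, 2500 cells/well, compound with 50 nM CITCO agonist for 24hr at 37C. ONE-Glo luminescence measured CAR activity; CellTiter-Fluor read viability.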

[12] = 10-beta competent E. coli microbial cell viability qHTS against the NCATS CANVASS Library (AID 1347376); note: 0% is about no effect
In short: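 10-beta competent E. coli (0.2 OD) were exposed overnight at 37C to compounds in an 11-point series. Viability was read as ATP-dependent BacTiter-Glo luminescence after 20 min at room temperature.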

[13] = Inflammasome Signaling qHTS Counterscreen: IL-1-beta AlphaLISA counterscreen against the NCATS CANVASS Library (AID 1347381);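 note: cell-free check with purified IL-1β in medium and no THP-1 cells; 0% is about no effect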
In short: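 Cell-free interference check: compounds added to medium spiked with 4 pg purified IL-1β. Anti-IL-1β acceptor beads (6 ug/mL) with 0.6 nM biotinylated antibody added for 1 h at RT, then streptavidin donor beads (24 ug/mL) for 30 min in the dark. AlphaLISA read at 680/615 nm.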

[14] = Primary qHTS for small molecule stabilizers of the endoplasmic reticulum resident proteome: Secreted ER Calcium Modulated Protein (SERCaMP) assay (AID 1508630); note: % is set by controls: 0 for no effect and ±100 for the full control effect
In short: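 GLuc-SERCaMP-expressing SH-SY5Y cells, pretreated 16 h with compound, are challenged with thapsigargin to empty ER calcium stores; after 4 h, coelenterazine is added directly to the medium and luminescence is imaged.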

[15] = qHTS Assay for Lipid Storage Modulators (AID 1519; calls by dose curve); conditions: Drosophila S3 cells, BODIPY lipid droplet/cell ratio, laser cytometry, cells loaded with oleic acid
In short: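 Cells seeded at 5,000 per well were treated with compounds over a concentration series and loaded with oleic acid (400 uM, as added). Lipid droplet fluorescence (488 nm excitation, 500-530 nm channel) was read by laser-scanning cytometry and normalized to 20 uM Triacsin C.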

CC1(C)C=Cc2c(ccc3c2OC[C@@H](c2ccc(O)cc2O)C3)O1
inactive: Potency [2] | Potency [3] | outcome [4] | Potency [5] | Potency [6] | Potency [7] | Potency [8] | Potency [9] | Potency [10] | Potency [11] | outcome [12] | outcome [13]
active: Potency [1] 44 µM

CC(=O)[C@@H]1[C@@H](O)C[C@H]2[C@]3(C)CC[C@H]4C(C)(C)CCC[C@]4(CO)[C@H]3C[C@H]3OC(=O)[C@@H]1[C@@]32C
active: Potency [1] 55.3 µM
inactive: Potency [2] | Potency [3] | outcome [4] | Potency [5] | Potency [6] | Potency [7] | Potency [8] | Potency [9] | Potency [10] | Potency [11] | outcome [12] | outcome [13]

Oc1ccc([C@H]2Oc3ccc(/C=C/c4cc(O)cc(O)c4)cc3C2c2cc(O)cc(O)c2)cc1 (some centres not stated)
active: Potency [1] 24.7 µM
inactive: Potency [2] | Potency [3] | outcome [4] | Potency [5] | Potency [6] | Potency [7] | Potency [8] | Potency [9] | Potency [10] | Potency [11] | outcome [12] | outcome [13]

CN(C)CCCCSC(=N)N
inactive: Potency [14]

O=c1cc(-c2ccc(O)c(O[C@@H]3O[C@H](CO)[C@@H](O)[C@H](O)[C@H]3O)c2)oc2cc(O[C@@H]3O[C@H](CO)[C@@H](O)[C@H](O)[C@H]3O)cc(O)c12
active: Potency [1] 27.7 µM
inactive: Potency [2] | Potency [3] | outcome [4] | Potency [5] | Potency [6] | Potency [7] | Potency [8] | Potency [9] | Potency [10] | Potency [11] | outcome [12] | outcome [13]

C=C1C(=O)O[C@H]2C[C@H](C)[C@@H]3CC(=O)C(C)=C3[C@H](O)[C@H]12
inactive: Potency [1] | outcome [4] | Potency [6] | Potency [7] | outcome [12] | outcome [13]
active: Potency [2] 13.3 µM | Potency [3] 13.3 µM | Potency [8] 18.6 µM | Potency [9] 13.2 µM | Potency [10] 23.5 µM

CCCCCCCCCC(=O)[C@@H]1C(=O)N[C@@H](CC(C)C)C(=O)N[C@H](C)C(=O)N2CCC[C@H]2C(=O)N[C@@H](C(C)C)C(=O)N[C@H]2CS[C@H]1CNC2=O (cyclo(L[dA]PV[X1]))
inactive: Potency [2] | Potency [3] | outcome [4] | Potency [5] | Potency [6] | Potency [7] | Potency [8] | Potency [9] | Potency [10] | Potency [11] | outcome [12] | outcome [13]
active: Potency [1] 4.4 µM

CC(C)(Br)[C@@H](Cl)C[C@H](Br)[C@](C)(Cl)/C=C/Br
active: Potency [1] 34.9 µM | Potency [2] 23.6 µM | Potency [3] 26.6 µM
inactive: outcome [4] | Potency [5] | Potency [6] | Potency [7] | Potency [8] | Potency [9] | Potency [10] | Potency [11] | outcome [12] | outcome [13]

COc1c(O)cc2oc(-c3ccccc3)cc(=O)c2c1O
active: Potency [1] 44 µM
inactive: Potency [2] | Potency [3] | outcome [4] | Potency [5] | Potency [6] | Potency [8] | Potency [9] | Potency [10] | Potency [11] | outcome [12] | outcome [13]

CN1CCc2cc3c(c4c2[C@H]1[C@@H](O)c1ccccc1-4)OCO3
inactive: Potency [2] | outcome [4] | Potency [5] | Potency [6] | Potency [7] | Potency [10] | Potency [11] | outcome [12] | outcome [13]
active: Potency [1] 44 µM | Potency [3] 13.3 µM | Potency [8] 26.2 µM

C[C@@H]1O[C@@H](Oc2c(-c3ccc(O)cc3)oc3cc(O)cc(O)c3c2=O)[C@H](O)[C@H](O)[C@H]1O
active: Potency [1] 44 µM
inactive: Potency [3] | outcome [4] | Potency [5] | Potency [6] | Potency [7] | Potency [8] | Potency [9] | Potency [10] | Potency [11] | outcome [12] | outcome [13]

C=C(C)[C@@H]1CC[C@]2(C)CC[C@]3(C)[C@H](CC[C@@H]4[C@@]5(C)CC[C@H](O)C(C)(C)[C@@H]5CC[C@]43C)[C@@H]12
inactive: Potency [1] | Potency [2] | Potency [3] | outcome [4] | Potency [5] | Potency [6] | Potency [7] | Potency [8] | Potency [9] | Potency [10] | Potency [11] | outcome [12] | outcome [13]

CC1(C)CC[C@]2(C(=O)O)CC[C@]3(C)C(=CC[C@@H]4[C@@]5(C)C[C@@H](O)[C@H](O)C(C)(C)[C@@H]5CC[C@]43C)[C@@H]2C1
active: Potency [1] 19.6 µM
inactive: Potency [2] | Potency [3] | outcome [4] | Potency [5] | Potency [6] | Potency [7] | Potency [8] | Potency [9] | Potency [10] | Potency [11] | outcome [12] | outcome [13]

CCCCC/C=C\C\C=C/C=C/C=C/[C@@H](SCC(NC(C)=O)C(=O)O)[C@@H](O)CCCC(=O)O (some centres not stated)
inactive: activity change, negative = inhibition [14] -5.72% [at 0.478 µM]

O=c1oc(-c2ccc(C(F)(F)F)cc2)nn1Cc1cc(Cl)ccc1O
inactive: Potency [14]

C=CCN1CCc2cc(O)c(O)cc2[C@H](c2ccccc2)C1
inactive: Potency [14]

CCCn1c(=O)[nH]c2nc(-c3ccc(S(=O)(=O)O)cc3)[nH]c2c1=O
inactive: Potency [14]

CC(=O)N(O)[C@@H]1c2cc(C#N)ccc2OC(C)(C)[C@H]1O
inactive: Potency [14]

N[C@@H](Cn1cc(I)c(=O)n(Cc2ccc(C(=O)O)cc2)c1=O)C(=O)O
4.58%: max response ([15]; measured here: cell count channel max response)
inactive: activity change, negative = inhibition ([15]; at 57.5 µM (top of the series)) 2.45%
1.43%: max response ([15]; measured here: lipid channel max response)

O=Cc1c2[nH]c3ccccc3c2cc2[nH]c3ccccc3c12
inactive: Potency [14]

CCCCCCCC(=O)OC[C@H](CO)OC(=O)CCCCCCC
inactive: activity change, negative = inhibition [14] -8.21% [at 3.88 µM]
